Compound activity from PubChem.
Rows were chosen to be rich in hits. Some 21% of all compounds tested hit in one or more screens of this group.
Pf growth 48h: P. falciparum growth inhibition at 48 hours (one generation); Potency, µM (series often up to 28.7 µM), for inactives: at the top dose activity change, negative = inhibition, actives largely listed as inhibitors; P. falciparum luciferase growth in erythrocytes, 48 h; AID 504832; actives 5.9% (n = 310,000); further: potency means the concentration at half of the fitted maximal effect; on the % scale 0 is the no-effect control and ±100 the full control effect
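Luciferase-expressing P. falciparum in infected erythrocytes (2% hematocrit, 0.1% parasitemia final) in RPMI 1640/0.5% Albumax were exposed to compound for 48 hours at 37 C, 5% CO2; growth read as luminescence.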
Pf growth 96h: inhibits malaria parasite growth, 96 h | P. falciparum luciferase reporter growth, 96 h | AID 504834 | actives 6.9% (n = 320,000) | Potency, µM (highest dose often 28.7 µM), inactives show top-dose activity change, negative = inhibition, most hits filed as inhibitors; further: potency means the concentration at half of the fitted maximal effect; on the % scale 0 is the no-effect control and ±100 the full control effect
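Luminescence readout: decreased luciferase signal marks inhibited growth of reporter-expressing P. falciparum in infected red cells (2% hematocrit, 0.05% parasitemia final), exposed to compound two generations (96 h, 37 C, 5% CO2).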
Shiga toxin inh: Shiga toxin inhibition. inhibition, % at 38.7 µM. AID 2315. actives 9.2% (n = 290,000). Vero cells, Shiga toxin protein synthesis inhibition reporter; in the data active means inhibition mostly above about 28%, no sharp cut-off; inactive means mostly below about 43%; further: 0% is about no effect
FBPA Giardia inh: inhibitors of Giardia lamblia fructose-1,6-bisphosphate aldolase; A8B2U2; purified Giardia FBPA; Potency, µM (series often up to 59.6 µM), inactives show top-dose activity, negative = inhibition, usual class: inhibitors; actives 0.71% (n = 290,000); further: potency means the concentration at half of the fitted maximal effect; on the % scale 0 is the no-effect control and ±100 the full control effect; nearly all actives have a fitted effect of over 55% in size
Target sequence (A8B2U2 whole entry, looked up): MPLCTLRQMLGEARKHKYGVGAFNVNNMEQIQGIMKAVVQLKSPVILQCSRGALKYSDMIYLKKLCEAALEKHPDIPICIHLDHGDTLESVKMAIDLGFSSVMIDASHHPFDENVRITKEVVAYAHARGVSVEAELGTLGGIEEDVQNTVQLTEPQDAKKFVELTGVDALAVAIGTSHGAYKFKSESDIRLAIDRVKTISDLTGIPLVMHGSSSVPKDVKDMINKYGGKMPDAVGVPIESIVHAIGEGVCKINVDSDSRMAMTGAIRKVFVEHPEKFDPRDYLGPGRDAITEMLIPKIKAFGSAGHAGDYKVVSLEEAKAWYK
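40 nM FBPA preincubated 10 min at RT with compound (up to 57.5 uM final), then substrate plus GAPDH/TPI/NAD/arsenate coupling and diaphorase/resazurin added. Fluorescence read after 20 min at RT, 525/598 nm.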
Cycloheximide cs: counter-screen hit for Shiga toxin inhibitors, cycloheximide | max response, % | actives 12% (n = 300,000) | cell reporter, cycloheximide protein synthesis inhibition counterscreen; in the data active means max response mostly above about 13%, no sharp cut-off; inactive means mostly below about 14%; further: read at 38.3 µM for the half of the compounds with a filed dose; 0% is about no effect
NS1 function inh: blocks influenza NS1 protein function. Potency, µM (highest dose often 46.1 µM), inactives show at the highest dose activity, positive = more growth. actives 0.4% (n = 270,000); calls by dose curve; further: potency means the concentration at half of the fitted maximal effect; actives are rising curves; nearly all actives have a fitted effect of over 50% in size
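OD600 was taken as the measure of yeast growth restored by compound in an NS1-expressing S. cerevisiae strain. Cells had been washed out of glucose medium and diluted 1:100 into galactose -URA medium, pH 6.0.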
* hit, by the source's call; i = inactive; ? = inconclusive; / = not tested or not shown; [ ] = dose if it differs, or a comment. Unless noted, the call rests on the fitted dose curve; in most records, active means well fitted curve in the direction sought with a large enough effect; inconclusive means small, poorly fitted or top-dose-only effect, or another doubt; inactive means no such curve, though single readings can be large; an effect the other way counts as inactive or inconclusive.

SMILES | Pf growth 48h | Pf growth 96h | Shiga toxin inh | FBPA Giardia inh | Cycloheximide cs | NS1 function inh
O=C(Nc1ccc(N2CCOCC2)cc1)c1cc2ccccc2o1 | 104.3% | / | 75.7* | ? | 53.5* | -0.1%
COc1ccc(-c2csc(N3C(=N)SCC3=O)n2)cc1 | 135.4% | 188.4% | 163.5* | -6.7% | 49.2* | 5.3%
COc1cc2c(cc1OC)C(COc1cc(C)cc(C)c1)N(C(C)=O)CC2 (stereo not given) | ? | -3.2% | 22.0 | -3.3% | 8.8 | ?
O=C(O)c1coc2ccccc12 | 23.8% | / | -7.4 | 7.2% | -1.5 | -5.0%
COc1cc([N+](=O)[O-])cc(/C=N/NC(=O)Cn2nccc2C)c1O | 5.8% | 39.3% | 4.7 | -12.5% | -2.7 | -4.4%
COC(=O)NC(=S)Nc1ccc(Oc2ccc(Cl)cc2Cl)c(Cl)c1 | ? | 13.1µM* | 9.6 | -2.8% | -1.4 | 11.3%
O=c1cc(CF)[nH]c(=S)[nH]1 | / | / | / | / | / | 5.6%
CN1c2ccccc2C2(C)CCCC3=Cc4cc([N+](=O)[O-])cc([N+](=O)[O-])c4OC312 (stereo not given) | 5.86µM* | ? | -8.3 | 2.9% | 0.9 | 3.1%
CCCc1cc(C(=O)NCc2ccccc2)no1 | 56.5% | 286.6% | 58.8* | 0.2% | 26.6* | -4.6%
CCCCc1cc(=O)oc2c(CN3CCCC3)c(O)ccc12 | ? | ? | 9.2 | -2.0% | -1.8 | 6.4%
C/C(N)=C(/C#N)C(=O)CSc1nnc(-c2ccccc2)n1C | 4.1% | -8.6% | 24.2 | 5.2% | -2.3 | -2.2%
CCc1ccc2c(-c3cccc(Cl)c3)nc(=O)n(CC)c2n1 | / | / | / | 10.8% | / | /
COc1cccc(NC(=O)c2cccnc2)c1 | 56.1% | -2.2% | 31.1 | 6.6% | 31.6* | -0.2%
CCC[C@@H]1CC2=CC(=O)CC[C@]2(C)[C@H]2CC[C@@]3(C)[C@@H](CC[C@@]34CCC(=O)O4)[C@H]12 | / | / | -6.2 | -2.2% | -9.2 | /
CCOC(=O)C1=C(C)NC(=O)NC1c1ccc(N(CC)CC)cc1 (stereo not given) | / | ? | -14.4 | -0.5% | -7.6 | -0.3%
O=c1cnc2cnc(N3CCOCC3)nc2n1CCc1ccccc1 | / | / | / | 6.6% | / | /
CCOC(=O)C1(C)NC(c2cc(OC)c(OC)c(OC)c2)C2C(=O)N(CC)C(=O)C21 (stereo not given) | 0.0% | 18.9% | -22.6 | 2.7% | -1.7 | 1.2%
CC(=O)CCOC1CCCCO1 (stereo not given) | / | / | / | -8.4% | / | /
CC(CCc1ccc(O)cc1)NC(c1ccccc1)c1ccc(Cl)cc1 (stereo not given) | 9.28µM* | ? | -24.7 | ? | -3.9 | 9.6%
N#C[C@H](c1ccccc1)N1CCCN([C@@H](C#N)c2ccccc2)C1c1ccccc1O (stereo not given in full) | / | / | / | / | / | -10.5%
COc1cccc(NC(=O)CSc2nc3n[nH]c(C)c3c(=N)n2-c2cccc(OC)c2)c1 | 10.4µM* | 171.7% | -10.3 | -2.3% | 2.4 | 9.6%
O=C(Nc1nnc(C2CC2)s1)c1cc2c(s1)CCCCCC2 | 24.4% | 76.3% | -3.5 | 0.6% | 9.1 | -1.8%
C=CCN1c2ccccc2[C@]23C[C@@H](C(=O)OC)N(S(=O)(=O)c4cccs4)C2=NC(C(=O)OC)=C(C(=O)OC)[C@H]13 | / | / | / | 3.5%[12.9 µM] | / | /
COc1cccc(-c2nc3c(c(SCC(=O)N4CCOCC4)n2)Cc2c(CO)cnc(C)c2O3)c1 | ? | 13.1µM* | 27.1 | / | 0.4 | 5.5%
NC(=O)CNC(=O)c1ccc(Cl)cc1 | 6.7% | 10.0% | -6.9 | 3.6% | -2.7 | 2.4%
SMILES | Pf growth 48h | Pf growth 96h | Shiga toxin inh | FBPA Giardia inh | Cycloheximide cs | NS1 function inh
O=C(Nc1ccc(-c2noc(-c3cccs3)n2)cc1)c1cccnc1 | -16.5% | ? | 59.0* | -3.0% | 26.6* | -8.9%
O=C(Nc1ccc2c(c1)OCO2)C1(S(=O)(=O)c2ccc(Cl)cc2)CC1 | -0.7% | 1.85µM* | 35.7 | 0.3% | 18.2 | -6.2%
CCOc1ccc(CCNC(=O)COC(=O)c2cccc(N(C)C)c2)cc1OCC | 5.3% | 12.9% | / | / | / | /
O=C(NCCCn1ccnc1)c1cc2c(ccc3ccccc32)o1 | 41.3% | -11.1% | 67.7 | 0.1% | 30.7* | /
Cc1ccc(NC(=O)COC(=O)c2ccc(Cl)cc2)cc1S(=O)(=O)N(C)C | ? | 0.4% | 17.6 | -1.3% | -2.5 | 5.9%
Cc1cnc(C(=O)Nc2ccc(N3CCCCC3)cc2)cn1 | i | 219.2% | 83.6* | -0.8% | 32.3* | /
CCCNC(=O)Cn1c(=O)oc2cc(S(=O)(=O)N3CCCC3)ccc21 | 17.8% | 14.3% | 1.7 | 10.2% | -2.9 | -12.1%
COc1cc(OC)cc(C(=O)N(Cc2cc3cc(C)ccc3[nH]c2=O)C(C)C)c1 | ? | ? | 0.8 | -30.0% | 0.9 | -35.1%
O=C(O)C(Cc1cc(I)c(O)c(I)c1)c1ccccc1 (stereo not given) | -4.3% | ? | / | / | / | /
COC(=O)c1cn(-c2ccccc2)nc1-c1ccc(OC)c(OC)c1 | 39.1% | 13.3% | -4.1 | 11.1% | 1.7 | -30.4%
CCC(=O)N1CCN(c2ccc(NC(=O)c3cc4ccccc4o3)cc2)CC1 | ? | 50.6% | 42.2 | -9.5% | 15.6* | 5.5%
O=C(CCN1C(=O)c2cccc3cccc(c23)C1=O)NCc1ccco1 | 11.8% | -25.4% | -10.9 | 0.4% | -3.3 | 0.9%
COc1ccc(-c2cc(=NC(CC(C)C)C(=O)O)c3cc(C)ccc3o2)cc1 (stereo not given) | 197.8% | 146.6% | 99.8* | -0.4% | 29.6* | -13.8%
Cc1c(Cl)cccc1NC(=O)CSc1nnc(CCNC(=O)OC(C)(C)C)o1 | -4.1% | 10.4µM* | -8.0 | 0.2% | -4.9 | 6.0%
COc1cc(/C=N/NC(=O)CC2(C)OCCCO2)ccc1OCc1ccccc1 | -16.8% | 4.7% | 8.6 | 1.8% | 23.0* | -21.6%
CN1/C(=C/C(=O)c2ccc(Cl)cc2)Sc2cc3c(cc21)OCO3 | 121.3% | 9.4% | 67.6* | -8.8% | 40.5* | 16.9%
COCc1cc(CN(C)C(=O)c2oc3c(F)cccc3c2C)[nH]n1 | 10.8% | 13.1µM* | 13.1 | -5.4% | 23.7* | -12.2%
COc1ccc(CCNCc2ccc(OCc3ccc(Cl)nc3)c(OC)c2)cc1OC | / | 11.7µM* | -6.7 | 3.8% | -1.4 | -3.1%
CSCCC(N=C(NS(=O)(=O)c1ccccc1)c1ccccc1)C(=O)O (stereo not given) | 15.6% | 15.0% | 35.0 | -0.5% | 0.4 | 2.8%
COc1ccc(NS(=O)(=O)NC(=O)c2c(C)n(C)c3ccccc23)cc1 | 28.1% | 8.0% | -6.3 | -25.5% | 23.8* | 4.2%
Cc1csc(NC(=O)c2cccc(C)c2C)n1 | 159.2% | 387.6% | 54.9 | -2.7% | 38.0* | -31.2%
Nc1ccc(N=Nc2ccccc2)c2cccnc12 | 49.7% | 14.4% | 89.9* | 7.0% | 47.9* | 9.9%
